The source of these data is PubChem BioAssay (NCATS).

“And” between values parts separate entries of the source, which are not always exact repeats. Equal values may be shown once. Records with an inconclusive call do not appear. Where a call stands in place of a potency, no number is given. Some compounds were tested as several samples or in several runs, with calls that do not always agree. The source made the active and inactive calls. The call rests on the fitted dose curve.
Potency means the concentration at half of the fitted maximal effect.

The nature of the first assay: Cytotoxicity counterscreen for inhibitors of SARS-CoV-2 cell entry (AID 1645845). Further: nearly all actives have a fitted effect of over 50% in size. Particulars: cell viability (SARS-CoV-2 entry assay cells); series mostly up to 57.1 µM. In outline:
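48 h compound treatment (after 1 h preincubation), HEK293-ACE2 cells, 37 C/5% CO2; ATP luminescence endpoint; normalized to cell wells and media blanks.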
As to `C=C1C[C@@H]2[C@H](CC[C@]3(C)C(=O)CC[C@@H]23)[C@@]2(C)C=CC(=O)C=C12`, the Potency result was “inactive”. Take `O=P1(NCCCl)OCCCN1CCCl` (configuration not stated): the Potency result is “inactive”. Turning to `CN(C)CCc1c[nH]c2ccc(CS(=O)(=O)N3CCCC3)cc12`, the Potency result was “inactive”. For the molecule `Cc1cc(SCc2sc(-c3ccc(C(F)(F)F)c(F)c3)nc2C)ccc1OCC(=O)O`, the Potency result is “inactive”. In the case of `O=c1[nH]c2ccccc2n1CCCN1CCC(n2c(=O)[nH]c3cc(Cl)ccc32)CC1`, the Potency entry is “inactive”. Turning to `CCC1(c2ccccc2)C(=O)NCNC1=O`, the Potency entry is “inactive”.

As to `COC[C@H]1OC(=O)c2coc3c2[C@@]1(C)C1=C(C3=O)C2CCC(=O)[C@@]2(C)C[C@H]1OC(C)=O` (some centres not stated), the Potency result was “inactive”. `CCOC(=O)c1ncn2c1CN(C)C(=O)c1cc(F)ccc1-2`: the Potency result was “inactive”. Regarding `O=C(O)P(=O)(O)O`, the Potency entry was “inactive”. For the molecule `Nc1ccncc1`, the Potency entry is “inactive”.

Consider `CC(O)(CS(=O)(=O)c1ccc(F)cc1)C(=O)Nc1ccc(C#N)c(C(F)(F)F)c1` (configuration not stated), for which the Potency entry is “inactive”. Regarding `Cc1oncc1C(=O)Nc1ccc(C(F)(F)F)cc1`, the Potency was 8.91 µM (active).

Regarding `N[C@@H](Cc1ccc(N(CCCl)CCCl)cc1)C(=O)O`, the Potency result is “inactive”. `Nc1ccn([C@@H]2O[C@H](CO)[C@@H](O)C2(F)F)c(=O)n1`: the Potency result is “inactive”. Still for that read-out and setting: the result for `CCc1c2c(nc3ccc(OC(=O)N4CCC(N5CCCCC5)CC4)cc13)-c1cc3c(c(=O)n1C2)COC(=O)[C@]3(O)CC` reads “inactive”; that for `CN(C)CCN(C)CCc1ccc(Cl)c(Cl)c1`, “inactive”. Same read-out and setting: the result for `CC(C(=O)O)c1cccc(C(=O)c2ccccc2)c1` (configuration not stated) reads “inactive”; that for `CCCc1cc(=O)[nH]c(=S)[nH]1`, “inactive”; that for `C[C@](N)(Cc1ccc(O)c(O)c1)C(=O)O`, “inactive”. The same measure, in the same setting: in the case of `CCn1cc(C(=O)O)c(=O)c2cc(F)c(N3CCNCC3)cc21` it was “inactive”; in that of `CCN(CC)C(=O)N[C@@H]1C=C2c3cccc4[nH]cc(c34)C[C@@H]2N(C)C1`, “inactive”; in that of `COC(c1ccccc1)(c1ccccc1)[C@H](Oc1nc(C)cc(C)n1)C(=O)O`, “inactive”. For `CC(=O)Oc1cc2c(s1)CCN(C(C(=O)C1CC1)c1ccccc1F)C2` (configuration not stated), the Potency result is “inactive”.

The next assay can be described thus: Primary qHTS to identify inhibitors of SARS-CoV-2 cell entry (AID 1645846). Further: nearly all actives have a fitted effect of over 45% in size. Particulars: SARS-CoV-2 pseudovirus cell entry assay, luminescence; activity change, negative = inhibition: at 57.1 µM (top of the series) unless noted; series mostly up to 57.1 µM. In outline:
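HEK293-ACE2 (Expi293F, stable hACE2), 1500 cells/well, o/n 37C; cpd 23 nL pin, 1 h; MLV-PP w/ SARS-CoV-2-S (Wuhan-Hu-1, Δ19 C-term); 48 h 37C; Bright-Glo luminescence; normalized vs S-PP and bald PP.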
With `COC(=O)C1=C(C)NC(C)=C(C(=O)OCC(C)C)C1c1ccccc1[N+](=O)[O-]` (configuration not stated), the activity change, negative = inhibition is -96.9%. `O=P1(NCCCl)OCCCN1CCCl` (configuration not stated): the Potency result was “inactive” and the activity change, negative = inhibition was -11%. On to `COC(=O)CCc1ccc(OCC(O)CNC(C)C)cc1` (configuration not stated), for which the activity change, negative = inhibition was -35%.

`CN(C)CCc1c[nH]c2ccc(CS(=O)(=O)N3CCCC3)cc12`: the Potency entry is “inactive” and the activity change, negative = inhibition was -5.24%. In the case of `COc1cc2c(c(OC)c1OC)-c1ccc(OC)c(=O)cc1[C@@H](NC(C)=O)CC2`, the activity change, negative = inhibition is -76.4%. For `Nc1nc(N)c2nc(-c3ccccc3)c(N)nc2n1`, the Potency entry is “inactive”. Consider `Cc1cc(SCc2sc(-c3ccc(C(F)(F)F)c(F)c3)nc2C)ccc1OCC(=O)O`, for which the Potency entry was “inactive”.

As to `COC(=O)C1=C(C)NC(C)=C(C(=O)OC(C)C)C1c1cccc2nonc12` (configuration not stated), the Potency entry was “inactive”. Regarding `NC[C@H](O)c1ccc(O)c(O)c1`, the activity change, negative = inhibition is 4.91% and -20.6%. `O=c1[nH]c2ccccc2n1CCCN1CCC(n2c(=O)[nH]c3cc(Cl)ccc32)CC1`: the activity change, negative = inhibition is -22.6%. Still for that read-out and setting: the result for `CN(Cc1cnc2nc(N)nc(N)c2n1)c1ccc(C(=O)N[C@@H](CCC(=O)O)C(=O)O)cc1` reads -94.2%. Take `CCC1(c2ccccc2)C(=O)NCNC1=O`: the Potency result is “inactive” and the activity change, negative = inhibition was -9.71%.

As for `O=C1c2c(O)ccc(O)c2C(=O)c2c(NCCNCCO)ccc(NCCNCCO)c21`, the activity change, negative = inhibition was -94.5% and -97.6%. Still for that read-out and setting: the result for `COC[C@H]1OC(=O)c2coc3c2[C@@]1(C)C1=C(C3=O)C2CCC(=O)[C@@]2(C)C[C@H]1OC(C)=O` (some centres not stated) reads 3.38%. Consider `Nc1[nH]c(=O)ncc1F`, for which the activity change, negative = inhibition was -21.9% and -13.2%. In the case of `CCOC(=O)c1ncn2c1CN(C)C(=O)c1cc(F)ccc1-2`, the Potency result is “inactive” and the activity change, negative = inhibition was -12.9%. Consider `COc1cc(Nc2c(C#N)cnc3cc(OCCCN4CCN(C)CC4)c(OC)cc23)c(Cl)cc1Cl`, for which the Potency is 3.16 µM (active). As to `O=C(O)P(=O)(O)O`, the Potency entry is “inactive”. In the case of `COC(=O)C(c1ccccc1Cl)N1CCc2sccc2C1` (configuration not stated), the Potency entry is “inactive”.

As for `Nc1ccncc1`, the activity change, negative = inhibition was -28.2% [at 114 µM]. On the same count and under the same terms, in the case of `CC(O)(CS(=O)(=O)c1ccc(F)cc1)C(=O)Nc1ccc(C#N)c(C(F)(F)F)c1` (configuration not stated) it was -21.9%. With `Cc1oncc1C(=O)Nc1ccc(C(F)(F)F)cc1`, the Potency result is “inactive” and the activity change, negative = inhibition was -15.8%.

For the molecule `CC(C)Oc1ccc2c(=O)c(-c3ccccc3)coc2c1`, the Potency result is “inactive”. With `Nc1ccn([C@@H]2O[C@H](CO)[C@@H](O)C2(F)F)c(=O)n1`, the Potency is 3.16 µM (active) and the activity change, negative = inhibition is -96.3%. Taken in the same sequence, the figures for `CCc1c2c(nc3ccc(OC(=O)N4CCC(N5CCCCC5)CC4)cc13)-c1cc3c(c(=O)n1C2)COC(=O)[C@]3(O)CC` were 0.891 µM (active) and -95.5%. As to `CC(C(=O)O)c1cccc(C(=O)c2ccccc2)c1` (configuration not stated), the Potency result was “inactive” and the activity change, negative = inhibition was -2.03%. For the molecule `CC1=C(C(=O)O)N2C(=O)[C@@H](NC(=O)[C@H](N)c3ccccc3)[C@H]2SC1`, the activity change, negative = inhibition was -1.93%.

Turning to `CCOc1ccc2ccccc2c1C(=O)N[C@@H]1C(=O)N2[C@@H]1SC(C)(C)[C@@H]2C(=O)O`, the Potency result was “inactive”.

With `CCCc1cc(=O)[nH]c(=S)[nH]1`, the Potency entry was “inactive” and the activity change, negative = inhibition was -37.3%. For `C[C@](N)(Cc1ccc(O)c(O)c1)C(=O)O` the same measures were “inactive” and -1.67%. For `CCn1cc(C(=O)O)c(=O)c2cc(F)c(N3CCNCC3)cc21` the same measures were “inactive” and -15.8%. For `CCN(CC)C(=O)N[C@@H]1C=C2c3cccc4[nH]cc(c34)C[C@@H]2N(C)C1`, the activity change, negative = inhibition came out at 3.33%.

As for `COC(c1ccccc1)(c1ccccc1)[C@H](Oc1nc(C)cc(C)n1)C(=O)O`, the Potency result was “inactive” and the activity change, negative = inhibition is -34.8%. On to `CC[C@@H]([C@H](C)O)n1ncn(-c2ccc(N3CCN(c4ccc(OC[C@@H]5CO[C@@](Cn6cncn6)(c6ccc(F)cc6F)C5)cc4)CC3)cc2)c1=O`, for which the activity change, negative = inhibition is -23.1%. For the molecule `CC(=O)Oc1cc2c(s1)CCN(C(C(=O)C1CC1)c1ccccc1F)C2` (configuration not stated), the Potency entry was “inactive” and the activity change, negative = inhibition was -16.4%.

As for `O=C(c1ccc(OCCN2CCCCC2)cc1)c1c(-c2ccc(O)cc2)sc2cc(O)ccc12`, the Potency is 31.6 µM (active).
